# Test results published in PubChem BioAssay (NCI).
# About 83,000 compounds went through this panel and 20% of them were active in at least one assay; those are over-represented in the sample as a whole.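 Method: cells in 96-well plates; compound added at one concentration; 48 h incubation; percent growth measured; values under 10 scored active.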 A number with no mark means an inactive call. Calls of active or inactive are those of the source.
# Assays:
# Experiment in all cases: NCI-60 one-dose screen, 48 h (100 = growth as untreated, 0 = no growth, -100 = all killed)
# Conditions in all cases: 10 µM
# [1] = system: SK-MEL-2 melanoma
# [2] = system: EKVX NSCLC
# [3] = system: SN12C renal
# [4] = system: UO-31 renal
# [5] = system: TK-10 renal
# [6] = system: ACHN renal
# [7] = system: CAKI-1 renal
# [8] = system: A498 renal
# [9] = system: CCRF-CEM leukemia
# [10] = system: MOLT-4 leukemia
SMILES,growth [1],growth [2],growth [3],growth [4],growth [5],growth [6],growth [7],growth [8],growth [9],growth [10]
CC(=O)Nc1ccc(-c2cn(-c3cccc(C(=O)Nc4cc(C(F)(F)F)cc(C(F)(F)F)c4)c3)nn2)cn1,-38.6% (active),-25.7% (active),-50.1% (active),1.1% (active),-10.4% (active),-26.2% (active),-44.3% (active),-30.2% (active),-25.4% (active),-37.1% (active)
CC(=O)Nc1ccc(-c2cn(-c3cccc(C(=O)Nc4cccc(OC(F)(F)F)c4)c3)nn2)cn1,95.4%,105%,114%,131%,111%,101%,94.5%,178%,98.1%,109%
O=C(c1ccc(O)cc1)C1[C@H](c2ccc(Br)cc2)[C@@H](c2ccccc2)NC12C(=O)Nc1ccccc12 (stereo partly specified),55.7%,28%,23.5%,18.9%,35.9%,6.89% (active),22.6%,37%,36.3%,16.3%
COc1cc(C2CC(c3ccc(C)cc3)=Nc3c(N)nc(N)nc3N2)ccc1Oc1nc(Nc2ccc(F)cc2)nc(N(C)C)n1 (stereo unspecified),72.9%,70.1%,68.6%,53.3%,101%,47.1%,49.4%,96.5%,47.1%,13.2%
O=C(Nc1cccc(-c2cn(-c3ccc4oc(=O)ccc4c3)nn2)c1)Nc1cc(C(F)(F)F)cc(C(F)(F)F)c1,29.6%,13.5%,24.6%,30.9%,50.9%,12.5%,36.2%,19.6%,27.1%,11.7%
COc1cc(NC(=O)c2cc(-c3ccc(F)cc3F)ccc2O)cc(OC)c1OC,-5.57% (active),50%,18.6%,9.27% (active),33%,55.9%,30.6%,-1.46% (active),25.6%,10.6%
O=C(O)CCCCCCCCCCN1C(=O)/C(=C/c2cnc(-c3ccc(Cl)cc3)s2)SC1=S,-38.6% (active),-12.5% (active),-57.4% (active),38.1%,58.2%,22.1%,12.2%,83.2%,,19.7%
COC[C@@H](CC(C)C)N=C1NC(=O)/C(=C/c2ccc3ncsc3c2)N1,-70.7% (active),17.8%,13.6%,-12.7% (active),27.8%,6.22% (active),4.39% (active),-7.78% (active),,11.1%
CN1CCN(Cc2ccc(C(=O)Nc3cccc(Nc4ccc5c(O)cccc5n4)c3)cc2C(F)(F)F)CC1,-75.9% (active),-45.6% (active),1.56% (active),-20.2% (active),-21% (active),-23.4% (active),-38.3% (active),-33.2% (active),5.12% (active),-2.84% (active)
COc1ccc(C(=O)/C=C/c2ccc(Cl)c(C(F)(F)F)c2)cc1S(N)(=O)=O,-83.1% (active),-98.2% (active),-100% (active),-99.6% (active),-96.3% (active),-100% (active),-100% (active),-30.3% (active),4.6% (active),8.09% (active)
OCc1[nH]nc2cc(Nc3ncc4ccc(Br)c(OC5CCC(O)CC5)c4n3)ccc12 (stereo unspecified),-75.8% (active),-27.8% (active),1.92% (active),-27.2% (active),-89.6% (active),0.365% (active),-17.2% (active),-26.7% (active),0.234% (active),1.17% (active)
Cc1ccc([N+](=O)[O-])c(C(=O)Nc2ccc(-c3ccc4c(c3)NC(=O)/C4=C\c3ccc[nH]3)cc2)c1,75.5%,25.7%,60.1%,76.6%,105%,66.4%,69.4%,134%,22.1%,14.1%
O=C(CNc1nc(-c2ccccc2)cs1)Nc1ccc([N+](=O)[O-])cc1Cl,20.1%,18.5%,13.4%,25.5%,52.9%,38.8%,44.9%,55%,15.3%,11%
COc1cc(-c2nc3cc(Cl)c(Cl)cc3[nH]2)ccc1OCc1nnc(-c2ccc(Br)cc2)o1,0.585% (active),14.3%,-39.2% (active),-91.1% (active),-43.4% (active),-100% (active),-76.6% (active),-86.5% (active),7.7% (active),-7.63% (active)
COc1cc(/C=C/C(=O)c2ccc(F)cc2)ccc1Oc1nc(Nc2ccc(F)cc2)nc(N(C)C)n1,61%,50.1%,60.1%,47.1%,99.4%,50.9%,58%,86.5%,15.2%,1.46% (active)
COc1csc(/C=N/NC(=O)c2[nH]c3ccc(Br)cc3c2-c2ccccc2)c1,10.3%,49.2%,5.51% (active),36.7%,32.8%,19.1%,9.49% (active),57.8%,-2.42% (active),1.69% (active)
COc1ccc(NC(=O)Cn2c(/C=C/c3ccc(N(C)C)cc3)nc3ccccc3c2=O)cc1,76.4%,71.2%,24%,2.65% (active),62.8%,-2.17% (active),18.9%,56.5%,90.9%,85.3%
CCOc1ccc2ncc(C#Cc3cncc(C(=O)Nc4ccc(CN5CCN(C)CC5)c(C(F)(F)F)c4)c3)n2n1,-75.7% (active),-65.8% (active),-82.9% (active),-65.8% (active),-66.5% (active),-87% (active),30.4%,,7.96% (active),-8.54% (active)
Cc1cc(C)nc(NS(=O)(=O)c2ccc(N/C(N)=N/c3nccc(-c4cccs4)n3)cc2)n1,108%,83.5%,96.9%,59.1%,117%,94.8%,74.2%,,95%,96.8%
Cc1cc(C)nc(SCC(=O)Nc2ccc(S(N)(=O)=O)cc2)n1,103%,99.8%,105%,87.1%,102%,101%,96.5%,,97.1%,
O=C(O)CCCCCCCCCCN1C(=O)/C(=C/c2cnc(-c3ccccc3)s2)SC1=S,93.2%,52.8%,30.1%,77.5%,150%,70.3%,61.6%,99.8%,,39.1%
CC(C)c1ccc(C(=O)Nc2sc3c(c2C(N)=O)CCC(=O)C3=O)cc1,98.8%,87.9%,94.7%,59.7%,125%,93.6%,91.9%,,86.4%,72.4%

SMILES,growth [1],growth [2],growth [3],growth [4],growth [5],growth [6],growth [7],growth [8],growth [9],growth [10]
COc1ccc(-c2cc(C(=O)N=Nc3c(O)[nH]c4ccc(F)cc34)c3ccccc3n2)cc1,128%,86.4%,65.5%,67.6%,120%,68.1%,87.8%,,44.2%,21.9%
O=C1NC(=NC2CCCCCC2)N/C1=C\c1ccc2ncoc2c1,22.9%,38.8%,21.1%,4.42% (active),43.8%,9.91% (active),10%,,18%,38.2%
COc1cc2c(c(OC)c1OC)C(=O)CC(c1cccc(NC(=O)c3cccc(N)c3)c1)O2 (stereo unspecified),85.2%,91.9%,74.3%,58.6%,118%,84.6%,65.9%,,49.4%,43.1%
CC1(C)CC[C@]2(C(=O)O)CC[C@]3(C)C(=CC[C@@H]4[C@@]5(C)C/C(=C/c6ccncc6)[C@H](O)C(C)(C)[C@@H]5CC[C@]43C)[C@@H]2C1,55.4%,30.1%,55%,32.9%,46.9%,25.7%,35.6%,,21%,
COc1ccc(C(=O)NC(=S)N2CCN(c3ncnc4c3cnn4-c3ccccc3)CC2)cc1,57.6%,81.4%,46%,69%,101%,64.3%,28.1%,115%,,58.2%
Cc1cc(C)nc(/N=C(\N)Nc2ccc(S(=O)(=O)Nc3nc(C)cc(C)n3)cc2)n1,107%,104%,111%,85%,105%,115%,100%,,96.2%,104%
CCCCSc1nc(Nc2ccc(/C(C)=N/NC(N)=S)cc2)c(C#N)c(-c2ccc(OC)cc2)n1,104%,79.4%,7.27% (active),-19.7% (active),-0.624% (active),55.2%,51.6%,,86.2%,67.7%
C/C(=N\N=C\c1ccc(N(C)C)cc1)c1ccc2c(c1)Nc1ccccc1S2,84.6%,47.1%,49.8%,57.4%,70.6%,50.8%,56.5%,,59.5%,34.3%
COc1ccc2[nH]c(O)c(N=NC(=O)c3cc(-c4ccc(C)cc4)nc4ccccc34)c2c1,111%,97.6%,92.1%,69.9%,117%,81%,,126%,52.1%,
O=C(Cc1ccc2c(c1)CN(C1CCC(=O)NC1=O)C2=O)NCc1cccc2ccccc12 (stereo unspecified),-45.7% (active),1.9% (active),-7.92% (active),-33.8% (active),18%,-19% (active),7.68% (active),,9.65% (active),-15.2% (active)
Cc1ccc(C(C)C)cc1NC(=O)c1ccccc1N(C)C,86.8%,81.1%,88.1%,76.4%,90.2%,88.4%,70.6%,,80.1%,
CN1C(=O)/C(=C/c2nccs2)SC1=S,96.9%,80.7%,75.8%,78.7%,162%,88.1%,72.9%,109%,,98.8%
COc1ccc(NC(=O)CSc2nnc(-c3ccc4nc(-c5ccc(Cl)cc5)[nH]c4c3)o2)cc1,107%,98.8%,29.1%,63.9%,121%,63.8%,83.6%,,67.5%,30.4%
O=C(CSc1nnc(-c2ccc3nc(-c4ccc(Cl)cc4)[nH]c3c2)o1)Nc1ccc(Cl)cc1,-25.2% (active),5.97% (active),-93.7% (active),-45.4% (active),50.7%,-89.7% (active),-35.6% (active),,-1.24% (active),-4.88% (active)
O=C(COc1ccc(NC(=O)Nc2ccc(Cl)cc2)cc1)N=Nc1c(O)[nH]c2ccc([N+](=O)[O-])cc12,-15.7% (active),88.3%,32.3%,77.2%,101%,93.4%,96.3%,,-36.9% (active),
Cc1cc(=O)oc2cc(OCCCCOc3ccc(/C=C/C(=O)Nc4ccccc4[N+](=O)[O-])cc3)ccc12,117%,105%,100%,90.6%,104%,108%,100%,,99.8%,108%
COC(=O)C[C@](O)(CCCC(C)(C)O)C(=O)O[C@H]1C(OC)=C[C@@]23CCC(=O)N2CCc2cc4c(cc2[C@@H]13)OCO4,110%,103%,115%,65%,101%,101%,94.3%,,101%,73.4%
O=C(c1ccc(-n2c(=O)[nH]c3ccccc3c2=O)cc1)N1CCOCC1,102%,101%,89.8%,82.5%,97.2%,103%,89%,,108%,
COc1ccc(CCN2C(=O)/C(=C/c3csc(C#N)n3)SC2=S)cc1,-0.186% (active),20%,-38.2% (active),-43.9% (active),13.3%,4.4% (active),-0.602% (active),61.4%,,-11.2% (active)
CS(=O)(=O)Nc1ccc(-c2ccc3c(c2)ncn3-c2ccc(NC(=O)Nc3ccc(Cl)c(C(F)(F)F)c3)cc2)cc1,-83% (active),-60.3% (active),-68.7% (active),-65.1% (active),-6.45% (active),-63.7% (active),-55.2% (active),,-31.7% (active),-36.8% (active)
CN1CCO/C1=C(/NC(=O)c1ccc(Cl)cc1)[P+](c1ccccc1)(c1ccccc1)c1ccccc1,90.9%,81.2%,92.4%,86.7%,99.6%,110%,103%,,77.9%,87.9%
